Data: PubChem BioAssay (EPA / NIEHS)
Results filed as inconclusive are left out. Activity calls are given as the source filed them. How the source made its calls, unless noted: active means hit-call score of the fitted dose curve at least 0.9, where 1 is the maximum; inactive means score below 0.9.

Legend:
[1] = molecular target: Paired box protein Pax-6 (Homo sapiens) (UniProt P26367); assay: ATG_Pax6_CIS: Attagene CIS-FACTORIAL HepG2 Assay for human Paired Box 6 (PAX6) (AID 2282956); conditions: HepG2 CIS-FACTORIAL PAX6 reporter transcription, RNA readout; actives raise or lower the signal
Method in brief: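 Multiplexed cis-reporter HepG2 system; 24 h treatment; reporter mRNA read by RT-PCR/CE fluorescence; bidirectional fit vs DMSO.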

[2] = ATG_PXRE_CIS: Attagene CIS-FACTORIAL HepG2 Assay for human Pregnane X Receptor Element (PXRE) (AID 2282957); conditions: HepG2 Attagene CIS-FACTORIAL PXRE reporter, mRNA; actives raise or lower the signal
Method in brief: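 Cis-element reporter mRNA in human hepatoma HepG2 cells is measured 24 h post-dosing by RT-PCR, primer-extension labeling and capillary electrophoresis; gain or loss of signal is fitted relative to DMSO.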

[3] = ATG_PPRE_CIS: Attagene CIS-FACTORIAL HepG2 Assay for human Peroxisome Proliferator-activated Response Element (PPRE) (AID 2282958); conditions: HepG2 PPRE cis-element reporter, Attagene transcription factor profiling; actives raise or lower the signal
Method in brief: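 Read-out: fluorescent reporter mRNA fragments resolved by capillary electrophoresis after RT-PCR. HepG2 cells carried transiently transfected PPRE-driven cis reporter constructs and were dosed for 24 h; gain or loss of signal fitted relative to DMSO.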

[4] = ATG_RORE_CIS: Attagene CIS-FACTORIAL HepG2 Assay for human RAR-related Orphan Receptor Element (RORE) (AID 2282959); conditions: HepG2 Attagene cis-factorial RORE reporter, mRNA; actives raise or lower the signal
Method in brief: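 Readout: fluorescent reporter mRNA by RT-PCR plus capillary electrophoresis, 24 h after dosing transfected HepG2 cells. Endogenous transcription factor activity on a cis promoter element is measured. Gain or loss of signal fitted against DMSO.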

[5] = ATG_Sox_CIS: Attagene CIS-FACTORIAL HepG2 Assay for human SRY-box transcription factor (SOX) (AID 2282960); conditions: HepG2 Attagene cis-factorial SOX reporter, mRNA; actives raise or lower the signal
Method in brief: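 Read-out: fluorescent RT-PCR products of SOX1-linked reporter transcripts resolved by capillary electrophoresis, fitted bidirectionally against DMSO. Transiently transfected HepG2 cells, 24 h after chemical exposure, endogenous transcription factor activity.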

[6] = molecular target: Transcription factor Sp1 (Homo sapiens) (UniProt P08047); assay: ATG_Sp1_CIS: Attagene CIS-FACTORIAL HepG2 Assay for human Specificity Protein 1 (Sp1) (AID 2282961); conditions: HepG2 Sp1 cis-reporter transcription, actives raise or lower the signal
Method in brief: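 Read-out: fluorescence of 6-FAM-labeled, HpaI-digested RT-PCR products separated by capillary electrophoresis. HepG2 cells carried transfected cis-element reporter units and were exposed to chemicals for 24 h; gain or loss of signal fitted relative to DMSO.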

[7] = ATG_SREBP_CIS: Attagene CIS-FACTORIAL HepG2 Assay for human Sterol Regulatory Element Binding (SREBP) (AID 2282962); conditions: HepG2 Attagene cis-factorial SREBP reporter, mRNA; actives raise or lower the signal
Method in brief: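 mRNA induction of transfected cis-promoter reporters in HepG2 cells, 24 h post-dose. Detection: RT-PCR with 6-FAM-labelled products, HpaI digest, capillary electrophoresis. DMSO served as negative control and baseline.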

[8] = molecular target: Signal transducer and activator of transcription 3 (Homo sapiens) (UniProt P40763); assay: ATG_STAT3_CIS: Attagene CIS-FACTORIAL HepG2 Assay for human Signal Transducer and Activator of Transcription 3 (STAT3) (AID 2282963); conditions: HepG2, Attagene cis-factorial STAT3 reporter transcription; actives raise or lower the signal
Method in brief: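 After a 24 h compound incubation, total RNA from MRTU-transfected HepG2 cells was converted to cDNA and reporter sequences PCR-amplified, labelled and profiled by capillary electrophoresis. Gain and loss of signal were referenced to DMSO.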

[9] = ATG_TA_CIS: Attagene CIS-FACTORIAL HepG2 Assay for human TA Basal Promoter (AID 2282964); conditions: HepG2 Attagene CIS-factorial TA basal promoter reporter; actives raise or lower the signal
Method in brief: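 Transient MRTU transfection of HepG2 preceded 24 h compound exposure. Reporter mRNA levels were then read by RT-PCR with capillary electrophoresis, and this background-control endpoint was fitted bidirectionally to DMSO.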

[10] = ATG_TCF_b_cat_CIS: Attagene CIS-FACTORIAL HepG2 Assay for human T-Cell-Factor with beta-catenin (TCF/b-cat) (AID 2282965); conditions: HepG2 TCF/beta-catenin cis-reporter transcription, actives raise or lower the signal
Method in brief: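 Endogenous transcription factor activity is captured through cis-promoter reporter constructs transiently introduced into human HepG2 liver cells. Induced reporter mRNA is measured after 24 h and fitted bidirectionally relative to DMSO.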

[11] = ATG_TAL_CIS: Attagene CIS-FACTORIAL HepG2 Assay for human TAL Basal Promoter (AID 2282966); conditions: HepG2 Attagene cis-factorial TAL promoter reporter; actives raise or lower the signal;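 further: background control endpoint measuring basal TAL promoter reporter mRNA not a specific factor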
Method in brief: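 In this cell-based multiplex, HepG2 liver cells bearing cis-promoter reporter constructs are dosed for 24 hours. Total RNA is reverse-transcribed and amplified, labelled fragments are sized by capillary electrophoresis, and signal changes are fitted bidirectionally versus DMSO.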

[12] = ATG_TGFb_CIS: Attagene CIS-FACTORIAL HepG2 Assay for human Transforming Growth Factor (TGF) (AID 2282967); conditions: HepG2 Attagene CIS TGFb reporter, mRNA transcription; actives raise or lower the signal
Method in brief: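 After a 24-hour incubation with compound, transfected HepG2 cells were lysed for RNA; reporter cDNA was amplified, fluorescently end-labeled and separated by CE. DMSO served as baseline for bidirectional fits.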

[13] = ATG_VDRE_CIS: Attagene CIS-FACTORIAL HepG2 Assay for human Vitamin D Receptor Element (VDRE) (AID 2282968); conditions: HepG2 VDRE cis-reporter transcription, actives raise or lower the signal
Method in brief: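 In transiently transfected HepG2 liver cells, gain or loss of reporter mRNA after 24 h exposure is scored relative to DMSO, using fluorescence detection by capillary electrophoresis of RT-PCR products.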

[14] = molecular target: Estrogen receptor (Homo sapiens) (UniProt P03372); assay: ATG_ERa_TRANS: Attagene TRANS-FACTORIAL HepG2 Assay for human Estrogen Receptor alpha (ERa) (AID 2282970; active means hit-call score of the fitted dose curve at least 0.9, where 1 is the maximum); conditions: HepG2 Attagene TRANS ERa GAL4 reporter, mRNA
Method in brief: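 After 24 h of compound treatment, RNA from HepG2 cells bearing transfected GAL4-UAS reporter constructs is converted to cDNA, amplified and fluorescently labelled. Capillary electrophoresis resolves the ERa-linked reporter; DMSO serves as negative control.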

[15] = molecular target: X-box-binding protein 1 (Homo sapiens) (UniProt P17861); assay: ATG_Xbp1_CIS: Attagene CIS-FACTORIAL HepG2 Assay for human X-box Binding Protein 1 (XBP1) (AID 2282972); conditions: HepG2 XBP1 cis-element reporter, Attagene multiplex; actives raise or lower the signal
Method in brief: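 Fluorescence-labelled cDNA fragments from reporter transcripts, separated by capillary electrophoresis, give the signal. Source: HepG2 cells transfected with promoter-driven reporter units, harvested 24 h post-dose. DMSO served as reference for bidirectional curve fitting.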

[16] = ATG_M_19_TRANS: Attagene TRANS-FACTORIAL HepG2 Assay for M19 Transcription Factor (Internal Marker) (AID 2282974; active means hit-call score of the fitted dose curve at least 0.9, where 1 is the maximum); conditions: HepG2 Attagene TRANS-FACTORIAL M19 internal marker reporter
Method in brief: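 24 h chemical exposure of transiently transfected HepG2 (MRTU library). RNA → oligo(dT) RT → PCR → 6-FAM labelling → HpaI cut → CE fluorescence. Positive-direction fit vs DMSO baseline; background internal-marker readout.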

[17] = ATG_GAL4_TRANS: Attagene TRANS-FACTORIAL HepG2 Assay for GAL4 (Internal Marker) (AID 2282976; active means hit-call score of the fitted dose curve at least 0.9, where 1 is the maximum); conditions: HepG2 Attagene TRANS GAL4 internal marker reporter
Method in brief: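 RT-PCR/capillary electrophoresis readout of reporter mRNA. HepG2, transient MRTU transfection (GAL4-UAS reporters), 24 h compound exposure. Background-control endpoint, positive direction vs DMSO baseline.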

[18] = molecular target: Nuclear receptor subfamily 1 group I member 3 (Homo sapiens) (UniProt Q14994); assay: ATG_CAR_TRANS: Attagene TRANS-FACTORIAL HepG2 Assay for human Constitutive Androstane Receptor (CAR) (AID 2282969; active means hit-call score of the fitted dose curve at least 0.9, where 1 is the maximum;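 further: activators raise reporter mRNA above DMSO so AC50 marks induction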); conditions: HepG2 Attagene TRANS-FACTORIAL CAR reporter
Method in brief: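 Readout is reporter mRNA induction, quantified by fluorescent primer extension and capillary electrophoresis after RT-PCR. Cells were HepG2 transiently carrying chimeric NR-Gal4 constructs with GAL4-UAS reporters, treated for 24 h; activity scored upward from DMSO.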

[19] = molecular target: Estrogen-related receptor gamma (Homo sapiens) (UniProt P62508); assay: ATG_ERRg_TRANS: Attagene TRANS-FACTORIAL HepG2 Assay for human Estrogen-Related Receptor gamma (ERRg) (AID 2282977; active means hit-call score of the fitted dose curve at least 0.9, where 1 is the maximum;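 further: hits increase reporter signal over DMSO so potencies reflect activators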); conditions: HepG2 Attagene TRANS reporter, ERRg transactivation
Method in brief: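 HepG2 cells transiently transfected with multiplexed GAL4-UAS reporter units and chimeric NR-Gal4 constructs were exposed to test chemicals for 24 h. Reporter mRNA was measured by RT-PCR, 6-FAM primer extension, HpaI digestion and capillary electrophoresis; gain-of-signal versus DMSO.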

[20] = molecular target: Steroid hormone receptor ERR1 (Homo sapiens) (UniProt P11474); assay: ATG_ERRa_TRANS: Attagene TRANS-FACTORIAL HepG2 Assay for human Estrogen-Related Receptor alpha (ERRa) (AID 2282971; active means hit-call score of the fitted dose curve at least 0.9, where 1 is the maximum); conditions: HepG2 Attagene TRANS reporter, ERRa transactivation
Method in brief: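 Transfected HepG2, 24 h dosing, ERRa-Gal4 chimera driving GAL4-UAS reporter. Readout: reporter mRNA via RT-PCR plus capillary electrophoresis (fluorescence). Positive direction vs DMSO control.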

Measured: AC50

Sequence of Estrogen receptor (Homo sapiens) (P03372 whole entry, looked up, the tested form may be a part): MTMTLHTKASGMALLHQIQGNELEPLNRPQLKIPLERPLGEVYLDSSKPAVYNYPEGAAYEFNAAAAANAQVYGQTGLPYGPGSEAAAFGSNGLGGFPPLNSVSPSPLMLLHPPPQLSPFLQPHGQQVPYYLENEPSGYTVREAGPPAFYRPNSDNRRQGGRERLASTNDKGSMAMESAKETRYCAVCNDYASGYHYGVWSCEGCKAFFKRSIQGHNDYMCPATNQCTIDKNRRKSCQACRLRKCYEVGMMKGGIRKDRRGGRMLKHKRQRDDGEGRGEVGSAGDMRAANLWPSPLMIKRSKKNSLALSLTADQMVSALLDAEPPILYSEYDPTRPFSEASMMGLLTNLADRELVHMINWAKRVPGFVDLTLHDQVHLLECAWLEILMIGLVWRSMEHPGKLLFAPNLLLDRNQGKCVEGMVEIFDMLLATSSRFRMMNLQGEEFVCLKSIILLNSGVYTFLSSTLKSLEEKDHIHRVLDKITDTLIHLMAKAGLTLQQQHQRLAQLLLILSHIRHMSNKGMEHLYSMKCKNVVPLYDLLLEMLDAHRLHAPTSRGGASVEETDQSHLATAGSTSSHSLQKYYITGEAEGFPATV
Sequence of Estrogen-related receptor gamma (Homo sapiens) (P62508 whole entry, looked up, the tested form may be a part): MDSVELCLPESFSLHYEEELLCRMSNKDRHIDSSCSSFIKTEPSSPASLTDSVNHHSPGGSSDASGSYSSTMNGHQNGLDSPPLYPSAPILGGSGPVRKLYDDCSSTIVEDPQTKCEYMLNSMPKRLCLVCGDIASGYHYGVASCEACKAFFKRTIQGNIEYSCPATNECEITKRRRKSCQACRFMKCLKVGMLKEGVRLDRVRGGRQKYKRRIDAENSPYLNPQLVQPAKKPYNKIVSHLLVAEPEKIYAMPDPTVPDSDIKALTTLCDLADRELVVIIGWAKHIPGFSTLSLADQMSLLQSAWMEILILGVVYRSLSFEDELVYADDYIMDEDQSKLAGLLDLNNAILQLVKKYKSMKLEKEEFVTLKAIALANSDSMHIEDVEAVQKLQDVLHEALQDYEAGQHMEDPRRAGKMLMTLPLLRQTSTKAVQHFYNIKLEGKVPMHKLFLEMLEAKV
Sequence of X-box-binding protein 1 (Homo sapiens) (P17861 whole entry, looked up, the tested form may be a part): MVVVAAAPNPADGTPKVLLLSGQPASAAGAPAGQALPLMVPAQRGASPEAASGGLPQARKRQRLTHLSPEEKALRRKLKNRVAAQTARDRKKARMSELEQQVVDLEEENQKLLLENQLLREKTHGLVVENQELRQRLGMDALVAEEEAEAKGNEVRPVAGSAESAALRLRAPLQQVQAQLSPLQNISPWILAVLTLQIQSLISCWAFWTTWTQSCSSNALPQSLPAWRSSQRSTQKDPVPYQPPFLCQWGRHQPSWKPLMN
Sequence of Transcription factor Sp1 (Homo sapiens) (P08047 whole entry, looked up): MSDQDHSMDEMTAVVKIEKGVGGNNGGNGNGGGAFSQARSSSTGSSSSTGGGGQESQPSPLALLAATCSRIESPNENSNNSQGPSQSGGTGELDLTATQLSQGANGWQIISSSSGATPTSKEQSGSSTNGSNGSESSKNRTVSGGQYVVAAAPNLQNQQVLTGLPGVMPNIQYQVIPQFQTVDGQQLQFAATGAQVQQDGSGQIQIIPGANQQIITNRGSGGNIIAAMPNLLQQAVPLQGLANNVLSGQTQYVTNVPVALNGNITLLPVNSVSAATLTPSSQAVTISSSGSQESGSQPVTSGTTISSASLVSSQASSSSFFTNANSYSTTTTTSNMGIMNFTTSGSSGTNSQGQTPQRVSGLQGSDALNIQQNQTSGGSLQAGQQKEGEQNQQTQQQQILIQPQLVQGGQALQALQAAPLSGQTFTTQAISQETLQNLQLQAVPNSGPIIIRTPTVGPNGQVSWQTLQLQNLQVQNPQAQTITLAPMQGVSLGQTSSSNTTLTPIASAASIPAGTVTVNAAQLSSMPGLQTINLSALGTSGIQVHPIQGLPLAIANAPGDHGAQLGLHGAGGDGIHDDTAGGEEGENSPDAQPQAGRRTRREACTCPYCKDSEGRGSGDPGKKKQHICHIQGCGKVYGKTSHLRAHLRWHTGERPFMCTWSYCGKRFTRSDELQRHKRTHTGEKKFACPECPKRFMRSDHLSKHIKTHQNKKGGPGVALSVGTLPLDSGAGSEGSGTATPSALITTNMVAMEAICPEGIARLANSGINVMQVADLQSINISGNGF
Sequence of Nuclear receptor subfamily 1 group I member 3 (Homo sapiens) (Q14994 whole entry, looked up, the tested form may be a part): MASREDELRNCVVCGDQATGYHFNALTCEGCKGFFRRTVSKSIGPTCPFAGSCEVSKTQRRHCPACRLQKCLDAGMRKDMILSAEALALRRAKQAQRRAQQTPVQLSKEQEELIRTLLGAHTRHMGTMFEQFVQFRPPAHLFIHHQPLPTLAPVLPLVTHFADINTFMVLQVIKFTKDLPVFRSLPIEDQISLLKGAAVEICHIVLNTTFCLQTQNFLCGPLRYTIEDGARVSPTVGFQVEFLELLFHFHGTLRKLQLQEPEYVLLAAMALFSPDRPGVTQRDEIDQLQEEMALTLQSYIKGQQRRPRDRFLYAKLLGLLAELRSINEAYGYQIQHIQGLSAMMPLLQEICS
Sequence of Paired box protein Pax-6 (Homo sapiens) (P26367 whole entry, looked up): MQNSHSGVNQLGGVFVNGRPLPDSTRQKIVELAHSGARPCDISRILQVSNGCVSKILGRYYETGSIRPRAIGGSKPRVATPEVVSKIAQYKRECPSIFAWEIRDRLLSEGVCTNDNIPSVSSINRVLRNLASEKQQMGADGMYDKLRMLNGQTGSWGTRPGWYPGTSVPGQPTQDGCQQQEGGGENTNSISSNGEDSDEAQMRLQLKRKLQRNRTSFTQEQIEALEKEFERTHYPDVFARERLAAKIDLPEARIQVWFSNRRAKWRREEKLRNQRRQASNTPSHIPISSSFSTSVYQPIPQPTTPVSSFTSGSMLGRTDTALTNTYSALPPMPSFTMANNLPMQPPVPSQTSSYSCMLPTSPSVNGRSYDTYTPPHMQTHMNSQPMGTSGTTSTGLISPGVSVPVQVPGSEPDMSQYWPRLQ
Sequence of Signal transducer and activator of transcription 3 (Homo sapiens) (P40763 whole entry, looked up): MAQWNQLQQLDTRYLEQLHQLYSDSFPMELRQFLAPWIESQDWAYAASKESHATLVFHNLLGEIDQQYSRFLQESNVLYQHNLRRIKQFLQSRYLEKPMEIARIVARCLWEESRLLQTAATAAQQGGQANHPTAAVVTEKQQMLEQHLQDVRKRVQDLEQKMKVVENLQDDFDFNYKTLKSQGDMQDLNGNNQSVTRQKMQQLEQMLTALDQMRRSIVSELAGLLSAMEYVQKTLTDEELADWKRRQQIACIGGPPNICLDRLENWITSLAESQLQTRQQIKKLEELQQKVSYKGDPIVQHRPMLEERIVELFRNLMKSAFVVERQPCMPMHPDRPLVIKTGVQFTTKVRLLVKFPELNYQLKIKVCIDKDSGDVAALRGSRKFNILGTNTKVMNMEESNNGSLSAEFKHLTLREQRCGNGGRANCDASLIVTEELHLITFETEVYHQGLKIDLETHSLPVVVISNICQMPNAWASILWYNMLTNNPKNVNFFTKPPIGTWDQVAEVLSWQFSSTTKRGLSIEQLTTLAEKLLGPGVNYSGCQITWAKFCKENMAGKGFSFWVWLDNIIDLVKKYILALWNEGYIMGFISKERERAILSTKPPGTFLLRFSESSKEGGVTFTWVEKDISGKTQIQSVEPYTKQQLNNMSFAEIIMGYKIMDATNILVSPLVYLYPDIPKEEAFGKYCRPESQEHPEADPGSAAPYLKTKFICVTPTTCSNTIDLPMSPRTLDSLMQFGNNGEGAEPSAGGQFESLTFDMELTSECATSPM
Sequence of Steroid hormone receptor ERR1 (Homo sapiens) (P11474 whole entry, looked up, the tested form may be a part): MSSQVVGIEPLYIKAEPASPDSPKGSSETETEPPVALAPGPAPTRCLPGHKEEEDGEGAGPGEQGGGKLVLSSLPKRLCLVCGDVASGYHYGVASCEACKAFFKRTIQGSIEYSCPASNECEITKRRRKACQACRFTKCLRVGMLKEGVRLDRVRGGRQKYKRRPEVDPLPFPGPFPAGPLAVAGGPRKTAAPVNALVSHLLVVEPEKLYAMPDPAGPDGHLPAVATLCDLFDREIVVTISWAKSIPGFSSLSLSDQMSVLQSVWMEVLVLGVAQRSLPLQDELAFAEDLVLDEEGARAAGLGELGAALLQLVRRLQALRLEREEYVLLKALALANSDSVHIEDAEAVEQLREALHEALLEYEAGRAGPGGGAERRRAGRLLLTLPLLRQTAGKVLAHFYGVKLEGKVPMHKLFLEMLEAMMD

NC(=O)c1ccccc1O
not listed: [18] | [19] | [20]
inactive: all other assays above

CC(=O)OC(C)C
active: [2] 100 µM
not listed: [16] | [17] | [18] | [19] | [20]
inactive: all other assays above

CCCCCCOc1cc(C)c(O)c(C)c1C
active: [2] 3.01 µM | [13] 9.58 µM
not listed: [16] | [17] | [20]
inactive: all other assays above

O=c1[nH]nc(-c2ccc([N+](=O)[O-])o2)o1
not listed: [14] | [17] | [20]
inactive: all other assays above

O=c1n(CCO)c(=O)n(CCO)c(=O)n1CCO
not listed: [14] | [19] | [20]
inactive: all other assays above

CCOC(=O)c1ccc(N(C)C)cc1
active: [2] 28.1 µM | [13] 65.8 µM
not listed: [17] | [19] | [20]
inactive: all other assays above

O=C1CCCC(=O)O1
not listed: [14] | [17] | [19] | [20]
inactive: all other assays above

CC(CC=O)CCCC(C)(C)O (stereo not given)
active: [2] 41.2 µM
not listed: [17] | [18] | [20]
inactive: all other assays above

CC(C)c1ccc2c(C(C)C)cc(C(C)C)c(S(=O)(=O)O)c2c1
active: [2] 1.56 µM | [7] 22.4 µM | [13] 8.94 µM | [14] 45.4 µM
not listed: [16] | [18] | [19] | [20]
inactive: all other assays above

CCCNC(=O)NS(=O)(=O)c1ccc(Cl)cc1
not listed: [17] | [18] | [19] | [20]
inactive: all other assays above

Nc1ccc2cc3ccccc3cc2c1
active: [2] 13.2 µM | [14] 6.94 µM
not listed: [16] | [19] | [20]
inactive: all other assays above

Nc1ccc(N=Nc2ccccc2)c(N)n1
active: [3] 100 µM | [4] 51.6 µM | [13] 68.9 µM | [14] 27.8 µM | [15] 70.3 µM
not listed: [17] | [19] | [20]
inactive: all other assays above

S=C(NC1CCCCC1)NC1CCCCC1
active: [2] 4.14 µM
not listed: [17] | [18] | [20]
inactive: all other assays above

Cc1cccc(N(C)C(=S)Oc2ccc3ccccc3c2)c1
active: [2] 0.61 µM | [3] 24.4 µM | [4] 20.5 µM | [12] 9.03 µM | [13] 1.11 µM | [14] 3.78 µM
not listed: [16] | [19] | [20]
inactive: all other assays above

NC(=O)N=NC(N)=O
not listed: [14] | [16] | [19]
inactive: all other assays above

CN(C)c1ccc(C(=N)c2ccc(N(C)C)cc2)cc1
active: [1] 3.16 µM | [2] 5.82 µM | [4] 1.28 µM | [10] 9.76 µM | [13] 1.29 µM | [15] 1.21 µM
not listed: [16] | [17] | [18] | [19] | [20]
inactive: all other assays above
